Data taken from PubChem BioAssay AID1508600 (Functional Genomics Laboratory (NCATS/FGL), 2020).
Out of some 53,000 sequences screened, about 3,700 (7%) were called active.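 The calls were made as follows: active = gene knockdowns whose robust z-score for IL-1 alpha signal is at least 2 or at most -2, so actives lie on both sides; inactive = the rest.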 The sample as a whole holds a higher share of actives than the screen did.

Test: Components of the Cytosolic LPS Sensing Pathway: Gene Identification via Genome-wide siRNA Screen;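 also: robust z of the log signal after scaling to non-targeting control siRNA wells of the plate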
Settings: RAW264.7 macrophages, IL-1a HTRF, actives lie on both sides, screened at 100 nM (by protocol), cells primed 5 h with Pam3CSK4 first
In short: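 RAW264.7 mouse macrophages reverse-transfected with single siRNAs (100 nM final) for 48h, primed with Pam3CSK4 for 5 hours, then transfected with LipidA for 24 hour. Supernatant IL-1a read by HTRF; values normalized to negative-control median, log-transformed robust z-scores.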

| Sequence | z-score |
| --- | --- |
| GGCUAGAAAGGGUCUCAAATT against Cyp3a25 | -1.48 (inactive) |
| CGCCGCACAGUUAAUGCUUTT against Mettl17 | 0.973 (inactive) |
| CCACUUAGGUUAGAAAGAATT against R3hdm1 | -0.77 (inactive) |
| GGAGAAAGCUCGAAAAUGGTT against Prpf8 | -1.61 (inactive) |
| GGAUUCAAGUUCUCACCGATT against Serpina6 | -0.462 (inactive) |
| GCGAGAGUUUUUCUUCAACTT against Hoxc11 | 0.385 (inactive) |
| GGCUUCCAAGCCUAAAGCUTT against H1f3 | -0.266 (inactive) |
| GGCGGUGAAGUCUAAGGCATT against H1f5 | 1.54 (inactive) |
| GGACUUUGACCCGUACUAUTT against Scn8a | 0.951 (inactive) |
| CGCAGAUCAAUUUUCAUAGTT against Kif2a | 0.471 (inactive) |
| GCUGGUCAAGGGUCUAGAGTT against Saa3 | -2.05 (active) |
| CCAACAGCAACGAUGACAATT against Thoc5 | -2.94 (active) |
| GCAUAAGGAUAUAGCAUUATT against Ctla4 | -0.72 (inactive) |
| CCCACCUUCAAGCAAGAACTT against Ifnk | -2.51 (active) |
| CCAGAUAGGUAAAAAACAATT against Acta2 | -0.562 (inactive) |
| CCAAGAAAUUGCACUGGGATT against A130050O07Rik | 0.781 (inactive) |
| GGAUUCUUUGGUCUAUUUCTT against Pudp | -0.308 (inactive) |
| GCAAGUUCGAAUCCUCCGUTT against Dach2 | 4.72 (active) |
| GGAAGAGAAUCAAGAGCCATT against Lrrc10 | -2.65 (active) |
| CCUUAGGUCUAAGUAAUCUTT against Dnase1l1 | 2.3 (active) |
| CCUACUAAACUCAGUCUUUTT against Kap | 1.08 (inactive) |
| GGGACCUACAUUACAAUUUTT against Suz12 | 1.06 (inactive) |

| Sequence | z-score |
| --- | --- |
| CCACAAAACUAAGACACCUTT against P2ry6 | 0.587 (inactive) |
| GGCGGACGUGAAGAACUUGTT against Letmd1 | 1.28 (inactive) |
| GGGAUCCCGCAAAAUCAGATT against Osm | 0.63 (inactive) |
| GGGAAGUUCAGUUCAAUACTT against Hps4 | 1.11 (inactive) |
| GCUGGAUCCAUCUAAUUGCTT against Klhl12 | 0.0684 (inactive) |
| CCCUCAUACCGCUUAGAACTT against Tctex1d4 | -0.786 (inactive) |
| GGAUUUUAGUGAAUUCCAUTT against Asah1 | 0.0675 (inactive) |
| GGAACAUCCAUGUAUUCAATT against Ube2l3 | 0.76 (inactive) |
| CGCAGUCAAAUUUGAAAGUTT against Car5b | 0.775 (inactive) |
| GGUGAUAUCUUUCCAUCUUTT against Wiz | -0.176 (inactive) |
| GGUGAAAUCCAUUAAAGAATT against Fth1 | -2.06 (active) |
| GCCAAUUGAGUCGUCUAUCTT against Rps6ka1 | 2.41 (active) |
| GGAAAUGAAGAAAAGUGACTT against Stk32a | -0.0588 (inactive) |
| GGACUAUCCUCACUCCCUUTT against Pigo | -0.0578 (inactive) |
| GGUGCUGGUUUUUAAGAAATT against Hsbp1 | 1.84 (inactive) |
| GGAAAACGAGUCAAACUCATT against Lnx2 | 3.4 (active) |
| GGACCAGGUCCGUUGGAAUTT against Efna1 | 0.636 (inactive) |
| GGACAAACUCCGAGACUCCTT against Utf1 | -0.339 (inactive) |
| GGCGUAGGGCCAUAUCAUUTT against Olfr109 | -0.117 (inactive) |
| CGCUGAAAUGGUGAAUAAATT against Recql | -0.0529 (inactive) |
| GGGCCCAUUUUCAGAAAUGTT against Tagln3 | 0.0546 (inactive) |
| GCAAAUCAUUUAGGACCCATT against Amer2 | -2.54 (active) |

| Sequence | z-score |
| --- | --- |
| GGUAAAGUGAACUGUACCUTT against Vstm5 | 0.843 (inactive) |
| GGUGCAAAGCUUGAAAAUGTT against Gpr150 | -0.324 (inactive) |
| GGAAUUGAGACCCAAUAUUTT against Cnot7 | -0.353 (inactive) |
| GCUCUCGUAGACUGCUAUATT against Ppp1r14c | 2.13 (active) |
| GGAAAUCAGUGAACAUCUUTT against Tshr | 0.525 (inactive) |
| GGGACCUCCAUCGUAUUUGTT against Slc29a4 | 0.71 (inactive) |
| GCCAACCAAAACCUAAGCATT against Gjc1 | -1.44 (inactive) |
| GGAAACAACAACUGUCACATT against Defb40 | -2.13 (active) |
| GGCAAGCUGUAAAAGAUGCTT against Noc3l | 3.32 (active) |
| GCGACACCACUGAUGACGATT against Gga2 | -0.473 (inactive) |
| GGUUCUGAUAGCUCAAGAGTT against Polr2b | -1.96 (inactive) |
| GGUUGACUGAAUGAUGGAATT against Tcl1b3 | -0.724 (inactive) |
| GGCAUAACCAAAAGAAAGUTT against 4933427E11Rik | 0.648 (inactive) |
| GGGAAACGUGAAUUAGUAATT against 1110051M20Rik | -1.23 (inactive) |
| GGGACCAGAUGAAGAAGGATT against Coq4 | 0.267 (inactive) |
| GGACAAACCUUGGAAGAUUTT against Ccdc166 | -0.24 (inactive) |
| GCUACAGGAUUUAUACAUGTT against Dhx29 | 0.865 (inactive) |
| GGACUUUCUCUAGGAUCCATT against Slamf8 | -0.705 (inactive) |
| GGAAACUCCCUGAACCGGATT against Zcrb1 | 2.26 (active) |
| GGUUAAAUGCCCGCCAACATT against Eif2ak4 | -0.876 (inactive) |
| GCCAAAUUAAGUAUCUUGATT against Lamp2 | 0.371 (inactive) |
| GGACUUUGAAAAAGAUGCATT against Fkbp7 | 1.21 (inactive) |

| Sequence | z-score |
| --- | --- |
| CGAGUUUAAAGUGAGAAGATT against Pou1f1 | 0.488 (inactive) |
| GGACAAGUACAGGUUCCUATT against Vrk3 | 0.536 (inactive) |
| GGAACCAUGGACCUUAAUUTT against Rbm4 | 0.291 (inactive) |
| GAUGCACACGUGGGAAGACTT against Cdpf1 | 2.25 (active) |
| GGCCUUUACAUGUCCCAGCTT against BC002059 | 0.456 (inactive) |
| GGAACAAAAACCAUUGUGATT against Gng7 | -1.49 (inactive) |
| GGGAAUGAAAAGUCAAAAGTT against Stard7 | -0.047 (inactive) |
| GGUCAUCAGCUCUAUGAGCTT against Fry | 0.0787 (inactive) |
| CGGAAUCUGACUGGUAUCGTT against Banp | -1.21 (inactive) |
| GCUUCCUACCAUGAUGGUCTT against Otol1 | 2.13 (active) |
| GGAAGGAGAACAUUCCUUUTT against Ces1d | -0.198 (inactive) |
| GCUAAGCACAAUGUGUACATT against Dus4l | -0.633 (inactive) |
| GGAUCUGAAGAUGAUGAACTT against Ces2e | 0.0623 (inactive) |
| CCAGGAGGAUACAAUCCCUTT against Rgs3 | -3.38 (active) |
| GCUGUCGUUGAAGGCAUUGTT against Olfr317 | -0.828 (inactive) |
| GGAACCACUGCUAGCCAGATT against Serpinb6a | 0.491 (inactive) |
| CCCUUUCGACAGAUUAGACTT against Zfp69 | -1.23 (inactive) |
| GCUGGAUUUGGACUCUUAGTT against Vmn1r16 | 1.1 (inactive) |
| GCCACCGAACCUAUAAAGCTT against Scd4 | 0.265 (inactive) |
| GCGAGUGUAUGCUUGAGAATT against Hspa12b | 1.01 (inactive) |
| GUCAUGGUAGGGAUUUACATT against Taar4 | -2.83 (active) |
| GGUUCUUUUCAGCUCAUUATT against Toporsl | -0.0962 (inactive) |

| Sequence | z-score |
| --- | --- |
| GGAUUUGUCAUCCACUUCUTT against Sez6 | -1.79 (inactive) |
| GGCAUCUUUCACAGUUUUGTT against Hspa12b | 2.13 (active) |
| GGAGGACUCAGCACUCUUUTT against E130311K13Rik | -0.769 (inactive) |
| UUGUGACCAAUUUCUGAAUTT against Pgbd1 | -0.594 (inactive) |
| GGAGAAGCAAAACUUUUAATT against Snrpa1 | -2.87 (active) |
| GGGUGAUAGCAAGACACAGTT against Olfr720 | 1.06 (inactive) |
| GGUUGACACUCUGAGGGAATT against Pld2 | -0.175 (inactive) |
| GCUCGCUAAAGUGAUUAAATT against Gm5533 | 0.867 (inactive) |
| GAAGCAGGCCUGGGAUCUUTT against Vmn1r41 | 2.01 (active) |
| GGAGACUGACAAGAAAAUUTT against Gm16367 | -0.967 (inactive) |
| GCCGCUACACAUCAAACCATT against Zc3h3 | -0.336 (inactive) |
| GGCCUUAGGAAAAAAAAAGTT against Bad | 0.956 (inactive) |
| GGAGAAAAGUACCAAGAUGTT against Ifi27l2b | -1.15 (inactive) |
| GCGGGUAUGAUGGUACCUUTT against Pomt2 | 1.39 (inactive) |
| CGGCUAAGGAAAAAUGUGATT against Nr1h4 | -1.26 (inactive) |
| GGAAUAUUAUGGGUAUCGATT against Cacna1s | 0.952 (inactive) |
| CCAGUUUGAUGGUAGACAATT against Tifa | -1.38 (inactive) |
| CCCUCAUGUUUCAUUUGUGTT against Glrx3 | -0.454 (inactive) |
| GGGAAACACAAUUUACCUUTT against Elf1 | 3.18 (active) |
| GGCAUGAGCGAGUUAAACCTT against Usp53 | 1.65 (inactive) |
